# Sampled rows, rich in hits. Any-hit rate of the full collection: about 0.9%.
# phage Ecoli inh = growth loss of phage-infected E. coli, primary screen, RecBCD inhibitor project, absorbance, with phage, HTS; inhibition, % at 11.9 µM; 360,000 compounds, 0.26% hits; AID 651602, 2012; in the data active = inhibition above about 11%
# E coli growth-1 = E. coli V3065 growth inhibition, primary screen, counter-screen for AddAB inhibitor project, absorbance, OD600; inhibition, % at 11.9 µM; 330,000 compounds, 0.27% hits; 18 h; AID 449728, 2010;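 active = inhibition above the campaign's mean inhibition across all tested compounds plus 3 SD, cut at about 9.9% in these data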;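 also: uninfected addAB+ strain grown without phage in ampicillin broth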
# AddAB inh = growth inhibition of E. coli expressing H. pylori AddAB, primary screen, AddAB inhibitor project, absorbance. inhibition, % at 11.9 µM. 330,000 compounds, 0.29% hits; in the data active = inhibition above about 12%
# E coli growth-2 = E. coli growth inhibition, primary screen, OD600. Escherichia coli growth, 23 h; stronger effect = lower value. OD600 absorbance (concentration not given with the values). 330,000 compounds, 0.21% hits. AID 1053175, 2014;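 active = OD600 absorbance below the run mean of sample wells minus 3.6 SD, in any replicate, cut at about 0.56 in these data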
# Calb FLC = C. albicans growth inhibition with fluconazole, primary screen, CaCi-2 strain, Alamar Blue fluorescence; C. albicans CaCi-2 (fluconazole-resistant clinical isolate) + fluconazole, 48 h; growth inhibition, % (test concentration not listed); 300,000 compounds, 0.57% hits; AID 1979, 2009;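 active = growth inhibition above about 58% in most replicates, limit read from the data, passing the limit was not always enough; inconclusive = exactly half the replicates above a set limit; inactive = most replicates below a set limit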;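 also: all wells also contain fluconazole at 8 µg/ml as a sub-toxic cotreatment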
# Tat transport = E. coli Tat export inhibitors, primary screen, MC4100, TorA-mCherry reporter, fluorescence, single point | inhibition, % at 10 µM | 340,000 compounds, 0.036% hits;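 active = mean replicate inhibition at least 50% and at least half of replicates individually reaching 50%; inconclusive = only one of the two criteria met; inactive = neither criterion met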;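 also: exported cargo escapes ClpAP degradation while cytoplasmic cargo is degraded and loses fluorescence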
# Hits are given with their value; - = inactive; ? = inconclusive; . = not tested or not shown.
SMILES,phage Ecoli inh,E coli growth-1,AddAB inh,E coli growth-2,Calb FLC,Tat transport
O=C(NN=Cc1ccco1)C1(O)c2ccccc2-c2ccccc21,.,.,.,-,.,.
CCn1c(SCC(=O)NN=Cc2c[nH]c3ccccc23)nnc1-c1ccc(C)cc1,.,.,.,-,.,.
CCCCOc1ccc(CCC(=O)NN=Cc2ccco2)cc1,.,.,.,-,.,.
CC(C)(C)c1ccc(SCC(N)=O)cc1,-,-,-,-,81,-
OCc1ccc(O)c2ncccc12,-,-,-,-,107,-
CC(NC(=O)c1nc[nH]c1C(=O)NC(Cc1ccccc1)C(=O)OCc1ccccc1)C(=O)OC(C)(C)C (stereo not drawn),.,.,.,-,.,.
COc1ccc(OC)c(C=NNC(=O)c2cc[n+](CC(=O)c3ccccc3)cc2)c1,.,.,.,-,.,.
COc1ccc(O)c(/C=N/NC(=O)c2c(C)nnn2-c2nonc2N)c1,-,-,-,.,63,-
O=C(Nc1nc2c(Cl)cccc2s1)c1ccc(Br)o1,-,-,-,-,54,-
COc1ccc(C(C)=NNC(=O)c2nnn(-c3nonc3N)c2-c2cccs2)cc1,.,.,.,-,.,.
O=C1C=C(NCc2ccccc2)c2ccccc2C1=O,-,.,.,0.47,99,-
ON=C(c1ccccc1)c1nccc2ccccc12,.,.,.,-,.,.
CC(C)(C)C(=O)NC(=S)NNC(=O)c1sc2ccccc2c1Cl,.,-,-,-,88.3,-
CCCCCCCSc1nc(N)cc(=O)[nH]1,-,-,-,-,103.3,-
O=C1c2ccccc2NC(c2cn[nH]c2-c2ccc(Cl)cc2)N1O (stereo not drawn),-,-,-,.,91,-
CC(CSc1ccccc1)CN1CCC(NC(=O)OCc2ccccc2)CCC1=O (stereo not drawn),.,.,.,-,.,.
O=C(NCCc1cccc(F)c1)C1CCC(=O)N(CCCc2ccccc2)C1 (stereo not drawn),-,-,-,-,-,-
Cc1ccc(S(=O)(=O)N2CCN(CC(=O)NN=Cc3ccc(O)c(O)c3)CC2)cc1,.,.,.,-,.,.
O=[N+]([O-])c1cccc(/C=C/c2nc[nH]c2[N+](=O)[O-])c1,-,11.1,-,-,-,-
Cc1ccc(-c2nc(NCc3ccco3)c3ccccc3n2)cc1,-,-,-,-,-,-
C=CCc1cccc(/C=N/NC(=O)CNc2ccccc2)c1O,-,-,-,.,-,-
O=c1c2cc(Cl)ccc2nc(-c2ccccc2Cl)n1O,-,-,-,-,-,-
CCOc1ccccc1C(=O)N/N=C/c1ccoc1,-,.,.,.,104,-
Cc1ccc(C=NNC(=O)c2cc(C)oc2C)cc1,.,.,.,-,.,.
O=C(C[n+]1cc(-c2ccc(Cl)cc2)n2c1CCC2)N1c2ccccc2Sc2ccccc21,-,-,-,-,107,-
SMILES,phage Ecoli inh,E coli growth-1,AddAB inh,E coli growth-2,Calb FLC,Tat transport
COC(=O)c1c(C(=O)OC)c(-c2ccc(C)cc2)n2c1CCC2,-,-,-,-,-,-
CCCCCCSc1nnc2[nH]c(=O)cc(N)n12,-,-,-,-,94.3,-
CC(=O)OCC1=C(C(=O)OC(C)(C)C)N2C(=O)[C@@H](NC(=O)Cc3ccccc3)[C@H]2SC1,-,.,.,-,.,-
CCOC(=O)c1ccc2c(c1)nc(SCC(O)=C(C#N)c1nc3ccccc3[nH]1)n2CC,.,.,.,-,.,.
Nc1nc(-c2ccccn2)nc(N)c1Cc1ccc(Cl)cc1Cl,-,-,-,0.357,-,-
COc1ccccc1NC(=O)CN1CCN(c2ccccc2OC)CC1,-,-,-,-,62.8,-
O=C(Oc1ccc(Cl)c2cccnc12)c1cccnc1,-,-,-,0.37,-,-
CCN(c1cccc(C)c1)S(=O)(=O)c1cccc2nsnc12,-,-,-,-,-,-
COCCNC(=O)CCCn1c(=O)c2ccccc2n(CC(=O)NCCC2=CCCCC2)c1=O,-,.,.,-,-,-
CC(=O)NNC(=S)NC(=O)c1ccccc1,-,-,-,0.4,-,-
COCCNC(=O)CCCn1c(=O)c2cc(OC)c(OC)cc2n(CC(=O)NCCC2=CCCCC2)c1=O,-,-,-,-,51,-
O=C1NCC(Cc2cccc3ccccc23)N(CCc2cc(C(F)(F)F)cc(C(F)(F)F)c2)C1=O (stereo not drawn),.,.,.,-,.,.
CS/C(=N\S(=O)(=O)c1cccs1)Nc1ccc(Br)cc1F,-,-,-,-,101,-
CCOc1cc(C=O)cc(N=Nc2cccc([N+](=O)[O-])c2)c1O,-,-,-,-,104,-
Cc1ccc(C2(c3noc(CN(C)CC4CCCCO4)n3)CCCC2)cc1 (stereo not drawn),-,-,-,-,-,-
CCCCn1c(=O)c(CCC(=O)OCC(=O)NCc2ccc(OC)c(OC)c2)nc2ccccc21,-,-,-,-,77,-
COc1ccc(-n2nc(C(=O)NCC(=O)N3CCN(c4ccc(F)cc4)CC3)c3ccccc3c2=O)c(OC)c1,-,-,-,.,98.9,-
Oc1ccc(O)c2c1C1c3ccccc3C2c2ccccc21,.,-,-,.,78.2,.
Cc1ccc(N2NC(=O)/C(=C/c3ccc(-c4ccc(Cl)c(C(=O)O)c4)o3)C2=O)cc1C,-,-,-,-,-,-
COc1ccc2cc(C3=CC(=O)CC(c4ccc5c(c4)OCO5)C3)ccc2c1 (stereo not drawn),.,.,.,-,.,.
O=C(NN=Cc1ccco1)C(=O)Nc1cccc(C(F)(F)F)c1,-,.,.,.,.,.
Nc1ccc(N2CCN(c3cccc(Cl)c3)CC2)cc1,-,-,-,-,101.3,-
FC(F)Sc1ccc(NC(=S)NC(c2ccccc2)c2ccccc2)cc1,-,-,-,-,-,-
CC(CCc1ccccc1)=NNC(=O)CC(=O)NCCc1ccccc1,.,.,.,-,.,.
Cc1ccc(C(=O)NCc2ccco2)cc1S(=O)(=O)Nc1cccc(Cl)c1,-,-,-,-,113,-
SMILES,phage Ecoli inh,E coli growth-1,AddAB inh,E coli growth-2,Calb FLC,Tat transport
COc1ccccc1NC(=O)c1ccc(COc2ccccc2OC)o1,-,-,-,-,-,-
Oc1ccc(CN2CCCCC2)c2cccnc12,-,-,-,-,103,-
COc1ccc(NC(=O)CSc2nnc3ccc(-c4ccccn4)nn23)cc1,-,-,-,-,-,-
CC(=O)c1nn(-c2cccc(Br)c2)cc1C(=O)c1ccc(C)cc1,-,-,-,-,95,-
CNC(=S)NN=Cc1ccc(OCC(=O)Nc2c(C)cc(C)cc2C)c(OC)c1,.,.,.,-,.,.
Cc1cc2oc3ccc(NCCCN4CCOCC4)cc3c(=O)c2cc1C,-,-,-,-,-,-
O=C(O)c1ccc(-c2nc(-c3ccc(Cl)cc3)cs2)cc1,-,.,.,-,91,-
COc1ccc(C2CC(=O)C=C(c3ccc(C(=O)O)cc3)C2)cc1OC (stereo not drawn),.,.,.,-,.,.
S=c1[nH]c(-c2ccccc2)cn1N=Cc1ccccc1Br,.,.,.,-,.,.
c1ccc(CC2=NCCN2)cc1,-,-,-,-,.,?
O=c1c2ccccc2oc2ccccc12,-,.,.,.,.,.

# From PubChem
